The sample as a whole holds a higher share of hits than the screen did.
Pf Dd2 inh – qHTS Primary assay for Inhibitors of Plasmodium falciparum Dd2 growth in vitro | Potency, µM (titrated, usually from 28.9 µM), without a hit: top-dose activity, negative = inhibition, hits mostly inhibitors | P. falciparum Dd2 growth, SYBR Green, 72 h | 4.3% of 120,000 active | AID 1347417, 2020; active = well fitted inhibition curve with a large enough effect;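 note: plate controls were DMSO vehicle for no effect and reference drug for full effect; nearly all actives have a fitted effect of over 65% in size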
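Readout: SYBR Green fluorescence, 485 nm excitation, 535 nm emission, after ~16 h lysis at 37C. Before that, Dd2-infected red cells (2.5% hematocrit) grew 72 h with compound, 29 uM top final concentration.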
Numbers without * were called inactive; i = inactive; [ ] = another dose, or the depositor's remark. Potency is the fitted concentration of half-maximal effect.

SMILES	Pf Dd2 inh
Cc1ccc(S(=O)(=O)N2CCN(C3CCN(Cc4cccnc4)C3=O)CC2)cc1 (configuration not stated)	-14.8%
COCCCNC(=O)C1CCN(C(=O)c2nnn3c2COC(c2ccc(C)cc2)C3)CC1 (configuration not stated)	i
CN(C)CC(=O)N1Cc2ccccc2CC2(CCCN(C)C2)C1 (configuration not stated)	-7.7%
CC(=O)N1CC2(Cc3ccccc31)CN(C(=O)c1ccccc1F)C2	-29.2%[44.1 µM]
Cc1ccc(-c2nc3ccccc3n3c(-c4ccccc4)c4c(=O)n(C)c(=O)n(C)c4c23)cc1	61.9%
O=C(c1ccc2cccc(F)c2n1)N1CCOc2ccc(Cl)cc2C1	-65.1%
COc1ccc(OC)c(NC(=O)Cn2cnc3sc(C)c(S(=O)(=O)N4CCN(c5ccccc5OC)CC4)c3c2=O)c1	11.2µM*
CCN(C)C(=O)Cn1ncc(N2CCOC(CCN)C2)cc1=O (configuration not stated)	-0.4%
O=C(NC1CCC1)c1ccc2c(c1)C1(CCN(CC3CC3)C1)CN2Cc1ccccc1 (configuration not stated)	14.1µM*
COc1ccccc1C(=O)N[C@@H]1CN(C2CCOCC2)C[C@H]1CN(C)C	i
Cc1ccc(Cn2c(=O)n(Cc3ccco3)c(=O)c3sc4ccccc4c32)cc1	42.1%
COc1ccc(Cl)cc1NC(=O)Cn1cnc2sc(C)c(S(=O)(=O)N3CCN(c4ccccc4OC)CC3)c2c1=O	10µM*
NC(=O)C1CCN(c2cc(-c3noc([C@@H]4CCCN4Cc4ccccc4F)n3)ccn2)CC1	i
CC(C)N1CCC(CCN2C(=O)[C@H]3CN(S(=O)(=O)c4ccccc4)C[C@H]3C2=O)CC1	i
CC1=C[C@@H](CNC(=O)CC(C)(C)CC(=O)O)[C@H](C(C)C)C[C@H]1Cc1nc2c(C)cccc2[nH]1	-23.7%
COc1ccccc1CCN1CCCC(CN(C)C(=O)C(=O)c2cccn2C)C1 (configuration not stated)	14.1µM*
COCC(=O)NC[C@H]1O[C@@H](CO)[C@@H](O)[C@H]1N1CCc2ccccc2C1	-13.4%[44.1 µM]
CCc1ccccc1NC(=O)N1C[C@@H](F)C[C@H]1C(=O)N1CCc2ccccc2C1	3.16µM*
COc1ccc2c(c1)c(=O)c(C(=O)c1ccc(Cl)cc1)cn2CC(=O)Nc1ccc2c(c1)OCCO2	11.2µM*
COc1ccc(NC(=O)Cn2cc(C(=O)c3ccccc3)c(=O)c3cc(OC)ccc32)c(OC)c1	3.3%
COc1ccccc1C(=O)N1CCc2nc(C3CC3)nc(-c3ccc(Cl)cc3)c2C1	11.2µM*
O=C(CCc1cc2n(n1)CCCNC2)NC1CCCN(c2ncccn2)C1 (configuration not stated)	-0.4%
O=c1[nH]c(N2CCOCC2)nc2c1CCN(Cc1cc(F)cc(F)c1)CC2	-2.0%[5.79 µM]
O=C1Nc2ccccc2CC12CN(Cc1ccc(F)cc1)C2	-29.1%[44.1 µM]
COc1ccc(-c2nnc(SCC(=O)NCc3ccccc3)nc2-c2ccc(OC)c(OC)c2)cc1OC	8.91µM*
SMILES	Pf Dd2 inh
COc1ccc(CC(=O)Nc2nc3c(s2)CC(C(C)(C)C)CC3)cc1 (configuration not stated)	-27.5%
CCC(O)C1CCN(Cc2cnc(S(=O)(=O)CC)n2CCc2ccccc2)CC1 (configuration not stated)	i
Cn1c(=O)n(C)c2cc(N3CCCC3)c(NC(=O)Nc3ccccc3)cc21	i
O=C(C1CCCC1)N1C[C@@H](COc2ccncc2)[C@H](c2ccccn2)C1	0.3%
C=CCNC(=O)c1ccc2cc[nH]c2n1	12.7%[44.1 µM]
CCN1C(=O)CCN(C(=O)C2CCCC2)CC12CCOCC2	9.1%
CCc1ccccc1NC(=O)Cn1c(=O)n(Cc2ccccc2)c(=O)c2c(C)c(C(=O)N(C)C)sc21	4.47µM*
CC1=C(C(=O)Nc2ccc(C)cc2)C(c2ccccc2Cl)n2nnnc2N1 (configuration not stated)	23.5%
O=C1N(Cc2ccccc2F)CCOC12CCN(Cc1ccc(F)cc1F)CC2	2.51µM*
CN1c2cc(C(=O)N3CCc4ccccc4C3)ccc2C(=O)N2CCCC21 (configuration not stated)	i
Cc1c(CNC2CCCCC2)c(C(=O)O)c(C)n1Cc1ccc(Cl)cc1	-24.7%
CCCCN(CCCC)CCCNC(=O)Cn1cc2c(n1)-c1c(oc(C(=O)N3CCCC3)c1C)CC2	11.2µM*
O=C(NCc1ccccn1)c1nc(-c2cccnc2)c2ccccn12	-14.4%[44.1 µM]
CCn1cc(CN2CCCCC2c2nc(CCOCC3CCOCC3)no2)cn1 (configuration not stated)	-8.0%
CCOC(=O)N1CCN(Cc2cccc(OCC(O)CN3CCOCC3)c2)CC1 (configuration not stated)	0.7%
Cc1nc(C)c(C)c(N2CCC(Oc3ccc4ccccc4c3)(C(=O)O)CC2)n1	-10.3%
COc1ccc(S(N)(=O)=O)cc1C(=O)N1CCOCC1CC(=O)O (configuration not stated)	-0.2%
COc1ccccc1Nc1ccnc(N2CC3CCC(C2)N3CC(F)(F)F)n1	-25.5%
CCC(=O)N1CCC2(CC1)NCCc1c2[nH]c2ccc(OC)cc12	-12.8%
COc1cccc(CC(=O)N2CCCC(c3nc(CCOCC4CCCC4)no3)C2)c1 (configuration not stated)	-25.5%
COCCN1C(=O)CC[C@]2(C(=O)N(C)CCc3ccncc3)CCCC[C@@H]12	-18.5%
Cc1nc2c(C(=O)NCCc3ccc(Cl)cc3)c[nH]n2c(=O)c1Cc1ccccc1F	29.6%
O=C(CCC1CCCN(CC2=Cc3cc(Cl)ccc3OC2)C1)Nc1ccccc1F (configuration not stated)	i
NCC(=O)N1Cc2ccccc2CC2(CCN(CC3CCOCC3)C2)C1 (configuration not stated)	8.91µM*
CCCOC(=O)c1ccc(Nc2c(C(=O)OCC)cnc3c(C)cc(Cl)cc23)cc1	-23.9%
SMILES	Pf Dd2 inh
CCCNC(=O)C1CCC(Cn2c(=O)c3sccc3n(CC(=O)NCc3ccccc3)c2=O)CC1 (configuration not stated)	-15.7%
CCOC(=O)C1=C(CNCc2ccccc2)NC(=O)NC1c1ccc(C)cc1 (configuration not stated)	10µM*
Cc1noc(C2CCCCN2C(=O)c2ccc(-c3ccccc3Cl)o2)n1 (configuration not stated)	-19.5%
CC(C)C[C@@H](NC(=O)C1=C[C@@H](NC(=O)Nc2ccccc2Br)[C@@H](O)[C@H](O)C1)C(N)=O	i
CN(C)C(=O)[C@@H]1CN(Cc2cccnc2)C[C@H]1CO	15.2%
CC(NC(=O)C1CCCN(c2cnc3nccnc3c2)C1)c1ccccn1 (configuration not stated)	i
O[C@]1(c2ccccc2)CCN(Cc2ccncc2)C[C@H]1N1CCCC1	0.708µM*
CC(C)(C)CNC1(Cc2cc(-c3ccccn3)on2)COC1	i
O=C(CN1CC2CC(C1)[C@H]1CCCC(=O)N1C2)N1CCN(c2ccccc2)CC1 (some centres not stated)	-16.7%
COCCn1c(=O)c2c(n1Cc1ccccc1)CN(Cc1ccc(C(C)C)cc1)CC2	-10.5%[44.1 µM]
COc1cccc(CSc2nc3ccncc3n2CC(=O)Nc2ccc(OC)c(OC)c2OC)c1	-9.9%
CCCn1ccc2oc(C)c(C(=O)N3CCN(c4ccc(F)cc4)CC3)c2c1=O	-13.2%

Screening results as filed in PubChem.
